# Screening results from PubChem.
# Luc counter: Kinase-Glo luciferase inhibition (counter-screen). Potency, µM (highest dose often 38.3 µM), for inactives: at the top dose activity change, negative = inhibition, usual class: inhibitors. 200,000 tested, 0.28% active. Q27757. AID 1379. Kinase-Glo luciferase, ATP luminescence, 8 min; also: % is scaled to controls: 0 for no effect and ±100 for the full control effect; nearly all actives have a fitted effect of over 60% in size
#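 Compound is pinned into ATP-containing buffer (10 uM ATP, imidazole pH 7.2, 7 mM MgCl2). Kinase-Glo luciferase reagent is then added. Light output is recorded following an 8-min room-temperature incubation.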
# FLuc modulator: firefly luciferase modulation, counter-screen for miR-21 project; P08659; purified FLuc, Km substrates, luminescence inhibition; Potency, µM (highest dose often 57.5 µM), without a hit: at the highest dose activity change, negative = inhibition, actives largely listed as inhibitors; 360,000 tested, 6.9% active;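 also: plate controls were vehicle for no effect and reference inhibitor for full effect; nearly all actives have a fitted effect of over 55% in size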
# Target sequence (P08659 whole entry, looked up): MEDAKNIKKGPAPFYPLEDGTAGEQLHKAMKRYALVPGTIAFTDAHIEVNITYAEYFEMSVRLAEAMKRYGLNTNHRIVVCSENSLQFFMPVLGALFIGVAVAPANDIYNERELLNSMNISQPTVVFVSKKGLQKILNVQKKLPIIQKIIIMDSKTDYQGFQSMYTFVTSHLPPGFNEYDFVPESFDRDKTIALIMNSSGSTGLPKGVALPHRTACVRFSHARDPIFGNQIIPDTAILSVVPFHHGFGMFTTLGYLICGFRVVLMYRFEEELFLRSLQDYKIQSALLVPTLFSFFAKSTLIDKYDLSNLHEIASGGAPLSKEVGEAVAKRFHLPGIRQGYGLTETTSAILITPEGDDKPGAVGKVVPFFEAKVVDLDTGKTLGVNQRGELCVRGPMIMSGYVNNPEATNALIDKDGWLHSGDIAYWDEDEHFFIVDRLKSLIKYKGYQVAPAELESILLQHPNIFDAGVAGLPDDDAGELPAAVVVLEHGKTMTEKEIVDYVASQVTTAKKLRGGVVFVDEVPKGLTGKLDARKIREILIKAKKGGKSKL
#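 Purified P. pyralis luciferase, 10 nM final, with Km-level 10 uM D-luciferin and 10 uM ATP in 50 mM Tris acetate pH 7.5, 10 mM Mg acetate, 0.01% Tween-20, 0.05% BSA; 6-point qHTS titration about 60 µM downward; luminescence read.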
# ELG1 genotox: inducers of genotoxicity in HEK293T ELG1-luciferase cells; Potency, µM (highest dose often 46 µM), for the others: at the top dose activity change, positive = activation, hits mostly activators; HEK293T ELG1-luciferase reporter, luminescence, 16 h; 330,000 tested, 1.3% active; also: % of control where 0% means no effect; nearly all actives have a fitted effect of over 60% in size
#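 Luminescence read-out: rising ELG1-luciferase signal, reflecting elevated ELG1 protein under genetic stress, flags genotoxic compounds. Cells were treated for 16 hr at 37 °C before ONE-Glo detection.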
# NPC1 prom act: NPC1 promoter activation; Huh7 NPC1 promoter luciferase reporter, 24 h; AID 485313; 320,000 tested, 2.4% active; Potency, µM (highest dose often 9.22 µM), for inactives: at the highest dose activation, actives largely listed as activators; also: % of control where 0% means no effect; nearly all actives have a fitted effect of over 60% in size
#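 Huh7 cells stably carrying NPC1 promoter–luciferase, plated in Opti-MEM with 10% FBS for 2 h, were exposed to compound in DMSO for 24 h at 37 °C; luciferase reagent was added for 10 min and luminescence read.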
# SMN2 splice enh: enhancers of SMN2 splice variant expression; Potency, µM (doses to about 46.1 µM), inactives show top-dose activity change, positive = activation, actives largely listed as activators; HEK293 SMN2-luciferase splicing reporter, luminescence, 30-36 h; 210,000 tested, 2.8% active; also: % of control where 0% means no effect; nearly all actives have a fitted effect of over 55% in size
#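 HEK293 cells carry an SMN2 minigene-luciferase reporter in which exon 7 inclusion puts luciferase in frame. Cells were seeded at 2000 cells/well, attached for 10-12 hours, then exposed to compounds for 30-36 hours at 37C before ONE-Glo luminescence.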
# Rab9 prom act: activators of Rab9 promoter; Huh7 Rab9 promoter-luciferase reporter, luminescence, 24 h; Potency, µM (titrated, usually from 9.22 µM), for inactives: at the highest dose activation, negative = inhibition, actives largely listed as activators; 320,000 tested, 2.8% active; AID 485297; also: % of control where 0% means no effect; nearly all actives have a fitted effect of over 60% in size
#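 Huh7 cells stably carrying Rab9 promoter–luciferase reporter, plated 1500 cells/well, compound added after 2 h and incubated 24 h at 37 °C; luciferase luminescence then read after 10 min with detection reagent.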
# Starred values were filed as active, the others as inactive; ? = inconclusive; . = no result shown; [ ] = dose if it differs, or a comment. Sampled rows, rich in hits. Any-hit rate of the full collection: about 7.5%. Calls follow the shape of the dose curve; as a rule, active = well fitted curve in the direction sought with a large enough effect; inconclusive = small, poorly fitted or top-dose-only effect, or another doubt; inactive = no such curve, though single readings can be large; an effect the other way counts as inactive or inconclusive. Potency is read from the fitted curve at half-maximal effect.
SMILES,Luc counter,FLuc modulator,ELG1 genotox,NPC1 prom act,SMN2 splice enh,Rab9 prom act
CCc1ccc(NC(=O)c2cc(CC(C)C)on2)cc1,-0.2%,2.69µM*,16.4µM*,26.2%,25.3%,?
COc1cccc(-c2nccc(-n3ccnc3)n2)c1,-3.6%,.,.,.,12.6µM*,.
CC(=O)Oc1ccc(C(=O)Nc2nnc(C)s2)cc1,-2.5%,21.3µM*,?,24.5%,25.6%,21.0%
CC(=O)NS(=O)(=O)c1ccc(NC(=O)c2cc(-c3cccs3)nc3ccccc23)cc1,1.4%,?,0.3%,0.2%,-0.1%,-0.1%
O=C(Nc1ccc(N2CCOCC2)cc1)c1c(F)cccc1Cl,-2.3%,-2.0%,18.7%,-1.9%,-0.2%,1.8%
Cc1cc(N)n2ncc(-c3cccc(Br)c3)c2n1,-5.6%,15.1µM*,16.4µM*,?,22.3%,2.82µM*
N#CCSc1nc2[nH]ncc2c(=O)n1-c1ccccc1Br,10µM*,0.135µM*,?,?,.,0.316µM*
N#C/C(=C\c1ccc(OC(=O)c2ccc(Br)s2)cc1)c1nc2ccccc2[nH]1,-2.4%,-4.1%,18.1%,?,12.6µM*,?
COc1ccc(C(=O)N2CCN(Cc3ccccc3)CC2)cc1[N+](=O)[O-],.,1.4%,-7.3%,-0.2%,.,-4.4%
CC(=O)c1ccc(NC(=O)Nc2cccnc2)cc1,.,?,20.6µM*,2.51µM*,.,?
COc1cccc(NC(=O)CN(C)C(=O)CCCc2nc3ccccc3s2)c1,.,?,8.1%,-1.4%,.,-2.3%
Cc1ccc(-c2nn(-c3ccccc3)cc2/C=N/NC(=O)c2ccc(Br)o2)cc1,-1.6%,10.7µM*,-13.6%,-2.6%,-92.9%,5.6%
C[C@@]12CC[C@@H]3c4ccc(O)cc4CC[C@H]3[C@H]1C[C@@H](O)[C@H]2O,3.6%[17.1 µM],.,.,.,-12.9%[20.6 µM],.
O=C(Nc1ccc(NC(=O)c2ccco2)nc1)c1ccccn1,10µM*,6.01µM*,?,0.447µM*,14.1µM*,0.708µM*
COCCCCCCCCCCCC(=O)O,0.3%,.,.,.,5.5%,.
Nc1ccc(S(=O)(=O)C(F)(F)F)cc1N,-2.7%,-8.0%,-2.4%,-3.7%,-11.5%,14.0%
N#Cc1cccc(NC(=O)C2CCN(c3nc(-c4ccc(Cl)cc4)no3)CC2)c1,.,-4.2%,.,.,.,.
CCN(CC(=O)Nc1c(F)cccc1F)C(=O)c1cn2ccccc2n1,.,4.7%,4.0%,-4.1%,.,0.7%
O=C(N/C=C/c1ccco1)OCc1ccccc1,-3.5%,10.7µM*,?,?,12.6µM*,3.55µM*
Cc1ccc(C(=O)Nc2nc(-c3ccccn3)cs2)s1,.,6.75µM*,14.6µM*,28.1%,.,-1.8%
O=C1COc2ccc(C(=O)COC(=O)c3ccccc3[N+](=O)[O-])cc2N1,.,1.51µM*,9.4%,19.5%,.,?
O=C(c1ccccc1)N1N=C(c2ccccc2)CC1(O)C(F)(F)F (centres undefined),.,2.3%,-0.2%,0.9%,.,-3.0%
Cc1cc(N/N=C/c2ccccc2O)c2ccccc2n1,.,15.1µM*,10.8%,3.8%,.,-4.0%
COCCCNC1=C(Cl)C(=O)c2ccccc2C1=O,.,?,-5.5%,-0.9%,.,-2.9%
COC(=O)CSc1nc2cc3c(cc2cc1C)OCCO3,-1.2%,-15.4%,0.9%,-10.1%,0.9%,9.1%
Cc1ccc(Nc2nc(-c3sc(NC(=O)c4ccco4)nc3C)cs2)cc1,-0.3%,16.9µM*,-2.1%,7.4%,-60.5%,3.0%
C/C(=N\Nc1nc(-c2ccccc2O)nc2ccccc12)c1ccccc1,-7.2%,?,0.4%,14.7%,.,17.1%
